Where “and” joins values, the source holds several entries; their conditions need not be identical. Identical values can stand only once. A structure can be active in one record and inactive in another. Calls of active or inactive are those of the source. How the source made its calls: active means hit-call score of the fitted dose curve at least 0.9, where 1 is the maximum; inactive means score below 0.9.
How the values were obtained:
Details in all cases: mRNA level, 48 h; actives raise or lower the signal
[1] = read-out: Hypoxia-inducible factor 1-alpha (Homo sapiens) (UniProt Q16665); test: LTEA_HepaRG_HIF1A: Life Technologies and Expression Analysis (LTEA) Assay for Hypoxia-inducible factor 1 (HIF1A) Trancription factor using HepaRG (AID 2283503)
Summary of the method: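 Differentiated HepaRG cells in serum-free induction medium exposed 48 h, in duplicate, to 8-point half-log series from 100 uM in 0.5% DMSO. HIF1A mRNA measured by TaqMan qRT-PCR, normalized to ACTB/GAPDH/POLR2A, fitted bidirectionally versus DMSO.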

[2] = read-out: 3-Hydroxy-3-Methylglutaryl-CoA Synthase 2 (HMGCS2), HMGCS2 (gene 3158); test: LTEA_HepaRG_HMGCS2: Life Technologies and Expression Analysis (LTEA) Assay for 3-Hydroxy-3-Methylglutaryl-CoA Synthase 2 (HMGCS2) using HepaRG (AID 2283504)
Summary of the method: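 HepaRG, plated 48 h then switched to serum-free induction media; cmpd 8-pt, max 100 uM, 1/2-log, 0.5% DMSO, n=2, 48 h. HMGCS2 mRNA by Fluidigm TaqMan qRT-PCR, ACTB/GAPDH/POLR2A norm; bidirectional fit vs DMSO.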

HGF (gene 3082) = test: LTEA_HepaRG_HGF: Life Technologies and Expression Analysis (LTEA) Assay for Hepatocyte Growth Facto (HGF) using HepaRG (AID 2283505)
Summary of the method: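 Read-out is HGF transcript level by qRT-PCR, normalized to three housekeeping genes, fitted bidirectionally against 0.5% DMSO vehicle. Human HepaRG cells received test chemicals for 48 h at up to 100 uM.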

[3] = read-out: Insulin Like Growth Factor 1 (IGF1), IGF1 (gene 3479); test: LTEA_HepaRG_IGF1: Life Technologies and Expression Analysis (LTEA) Assay for Insulin Like Growth Factor 1 (IGF1) using HepaRG (AID 2283506)
Summary of the method: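 HepaRG, plated 48 h, then switched to serum-free induction media; test chemical 8-pt half-log from 100 uM (0.5% DMSO), duplicate, 48 h. Lysis in RLT, TaqMan qRT-PCR, norm. ACTB/GAPDH/POLR2A. Bidirectional fit vs DMSO.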

[4] = read-out: Intercellular Adhesion Molecule 1 (ICAM1), ICAM1 (gene 3383); test: LTEA_HepaRG_ICAM1: Life Technologies and Expression Analysis (LTEA) Assay for Intercellular Adhesion Molecule 1 (ICAM1) using HepaRG (AID 2283507)
Summary of the method: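 Readout is qRT-PCR mRNA level, normalized to three housekeeping genes and fitted bidirectionally against 0.5% DMSO vehicle. Human HepaRG cultures received compound for 48 h, top concentration 100 uM with half-log dilutions.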

[5] = read-out: Insulin-like growth factor-binding protein 1 (IGFBP1), IGFBP1 (gene 3484); test: LTEA_HepaRG_IGFBP1: Life Technologies and Expression Analysis (LTEA) Assay for Insulin-like growth factor-binding protein 1 (IGFBP1) using HepaRG (AID 2283508)
Summary of the method: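 Thawed HepaRG cells are plated for 48 h, switched to serum-free induction medium, then dosed in duplicate for another 48 h (100 uM top, half-log steps). Lysates in RLT go to qRT-PCR, and gain or loss of signal is fitted relative to vehicle.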

[6] = read-out: Interleukin 6 (IL6), IL6 (gene 3569); test: LTEA_HepaRG_IL6: Life Technologies and Expression Analysis (LTEA) Assay for Interleukin 6 (IL6) using HepaRG (AID 2283509)
Summary of the method: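 Differentiated human HepaRG cells, plated 48 h then switched to serum-free induction medium, were exposed in duplicate for 48 h to eight half-log concentrations up to 100 uM in 0.5% DMSO. IL6 mRNA measured by qRT-PCR, normalized to ACTB/GAPDH/POLR2A.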

[7] = read-out: Interleukin 6 Receptor (IL6R), IL6R (gene 3570); test: LTEA_HepaRG_IL6R: Life Technologies and Expression Analysis (LTEA) Assay for Interleukin 6 Receptor (IL6R) using HepaRG (AID 2283510);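 on AC50: TaqMan qRT-PCR signal normalized to ACTB GAPDH and POLR2A housekeeping genes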
Summary of the method: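 Readout is IL6R transcript level by TaqMan qRT-PCR, normalized to three housekeeping genes and fitted bidirectionally against 0.5% DMSO controls. Human HepaRG cells received chemicals for 48 h in serum-free induction medium, highest concentration 100 uM.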

[8] = read-out: Potassium channel subfamily K member 1 (KCNK1), KCNK1 (gene 3775); test: LTEA_HepaRG_KCNK1: Life Technologies and Expression Analysis (LTEA) Assay for Potassium channel subfamily K member 1 (KCNK1) using HepaRG (AID 2283511)
Summary of the method: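 Differentiated human HepaRG cells in serum-free induction medium were exposed in duplicate for 48 h to 8 half-log concentrations up to 100 uM in 0.5% DMSO. KCNK1 mRNA was measured by TaqMan qRT-PCR, normalized to ACTB, GAPDH and POLR2A, and fitted bidirectionally versus DMSO.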

[9] = read-out: Keratin 19 (KRT19), KRT19 (gene 3880); test: LTEA_HepaRG_KRT19: Life Technologies and Expression Analysis (LTEA) Assay for Keratin 19 (KRT19) using HepaRG (AID 2283512)
Summary of the method: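 KRT19 transcript levels, measured by Fluidigm qRT-PCR against three housekeeping genes, are fitted for gain or loss of signal relative to DMSO. Human HepaRG cells receive test chemicals (top 100 uM, half-log steps, 0.5% DMSO) for 48 hours.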

[10] = read-out: JUN Transcription Factor, JUN (gene 3725); test: LTEA_HepaRG_JUN: Life Technologies and Expression Analysis (LTEA) Assay for JUN Transcription Factor using HepaRG (AID 2283513)
Summary of the method: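 Cells plated 48 h, medium switched to serum-free induction medium, then dosed 48 h (100 uM top, half-log dilutions, 0.5% DMSO). RNA isolated; JUN measured by qRT-PCR against three housekeeping genes; gain or loss fitted relative to DMSO.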

[11] = read-out: Lipase C (LIPC), LIPC (gene 3990); test: LTEA_HepaRG_LIPC: Life Technologies and Expression Analysis (LTEA) Assay for Lipase C (LIPC) using HepaRG (AID 2283514)
Summary of the method: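 Differentiated human HepaRG cells in serum-free induction medium were exposed in duplicate for 48 h to eight concentrations (top 100 uM, half-log steps, 0.5% DMSO). LIPC mRNA was quantified by TaqMan qRT-PCR, normalized to ACTB, GAPDH and POLR2A, with bidirectional fitting versus DMSO.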

[12] = read-out: Lipoprotein lipase (LPL), LPL (gene 4023); test: LTEA_HepaRG_LPL: Life Technologies and Expression Analysis (LTEA) Assay for Lipoprotein lipase (LPL) using HepaRG (AID 2283515)
Summary of the method: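 Differentiated human HepaRG cells in serum-free induction medium were exposed in duplicate for 48 h to eight half-log concentrations (top 100 uM) in 0.5% DMSO. LPL mRNA was quantified by TaqMan qRT-PCR, normalized to ACTB, GAPDH and POLR2A.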

[13] = read-out: MicroRNA 122 (MIR122), gene 406906; test: LTEA_HepaRG_MIR122: Life Technologies and Expression Analysis (LTEA) Assay for MicroRNA 122 (MIR122) using HepaRG (AID 2283516); further: the transcript read is the microRNA miR-122
Summary of the method: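 HepaRG plated 48 h, switched to serum-free induction medium, then treated in duplicate for 48 h (100 uM top, half-log steps, 0.5% DMSO vehicle). RNA isolated, qRT-PCR performed, concentration-response fitted both directions relative to DMSO.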

[14] = read-out: matrix metalloproteinase-10 (MMP10), MMP10 (gene 4319); test: LTEA_HepaRG_MMP10: Life Technologies and Expression Analysis (LTEA) Assay for matrix metalloproteinase-10 (MMP10) using HepaRG (AID 2283517)
Summary of the method: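 HepaRG, collagen I, ~100,000 cells/well; serum-free induction medium; 48 h exposure, duplicate, 8-pt half-log to 100 uM, 0.5% DMSO. Readout: TaqMan qRT-PCR, normalized to ACTB/GAPDH/POLR2A; bidirectional fit vs DMSO.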

MYC, MYC (gene 4609) = test: LTEA_HepaRG_MYC: Life Technologies and Expression Analysis (LTEA) Assay for MYC using HepaRG (AID 2283518)
Summary of the method: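 HepaRG, ~100,000 cells/well, collagen I; 48 h plating; serum-free induction medium; 48 h dosing, duplicate, 100 uM top, half-log, 0.5% DMSO; total RNA → qRT-PCR MYC; gain/loss fit vs DMSO.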

[15] = read-out: matrix metalloproteinase-3 (MMP3), MMP3 (gene 4314); test: LTEA_HepaRG_MMP3: Life Technologies and Expression Analysis (LTEA) Assay for matrix metalloproteinase-3 (MMP3) using HepaRG (AID 2283519)
Summary of the method: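 Differentiated human HepaRG cells, plated 48 h on collagen I, were exposed in duplicate for 48 h in serum-free induction medium to eight half-log concentrations up to 100 uM in 0.5% DMSO. MMP3 mRNA was quantified by TaqMan qRT-PCR, normalised to ACTB, GAPDH and POLR2A.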

[16] = read-out: Paternally Expressed 10 (PEG10), PEG10 (gene 23089); test: LTEA_HepaRG_PEG10: Life Technologies and Expression Analysis (LTEA) Assay for Paternally Expressed 10 (PEG10) using HepaRG (AID 2283520)
Summary of the method: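 HepaRG, 48 h post-plating → serum-free induction medium → 48 h chemical exposure (duplicate, 8-pt, max 100 uM, half-log, 0.5% DMSO) → lysis in RLT → TaqMan qRT-PCR for PEG10, ACTB/GAPDH/POLR2A normalisation.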

[17] = read-out: Nuclear factor NF-kappa-B p105 subunit (Homo sapiens) (UniProt P19838); test: LTEA_HepaRG_NFKB1: Life Technologies and Expression Analysis (LTEA) Assay for Nuclear Factor Kappa B Subunit 1 (NFKB1) using HepaRG (AID 2283521);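 further: TaqMan qRT-PCR transcript normalised to ACTB GAPDH and POLR2A housekeeping genes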
Summary of the method: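 NFKB1 transcript was measured by TaqMan qRT-PCR on Fluidigm arrays, normalised to three housekeeping genes and fitted in both directions against 0.5% DMSO. HepaRG cells were dosed in duplicate for 48 h in serum-free induction medium, eight half-log steps from 100 uM.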

[18] = read-out: Protein phosphatase 2A (PPP2R4), PTPA (gene 5524); test: LTEA_HepaRG_PPP2R4: Life Technologies and Expression Analysis (LTEA) Assay for Protein phosphatase 2A (PPP2R4) using HepaRG (AID 2283522)
Summary of the method: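 Readout is PPP2R4 transcript level by microfluidic qRT-PCR after 48 h chemical treatment of human HepaRG liver cells. Concentrations spanned 100 uM downward in half-log steps; gain or loss of signal was fitted relative to DMSO.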

Chain of Nuclear factor NF-kappa-B p105 subunit (Homo sapiens) (P19838 whole entry, looked up): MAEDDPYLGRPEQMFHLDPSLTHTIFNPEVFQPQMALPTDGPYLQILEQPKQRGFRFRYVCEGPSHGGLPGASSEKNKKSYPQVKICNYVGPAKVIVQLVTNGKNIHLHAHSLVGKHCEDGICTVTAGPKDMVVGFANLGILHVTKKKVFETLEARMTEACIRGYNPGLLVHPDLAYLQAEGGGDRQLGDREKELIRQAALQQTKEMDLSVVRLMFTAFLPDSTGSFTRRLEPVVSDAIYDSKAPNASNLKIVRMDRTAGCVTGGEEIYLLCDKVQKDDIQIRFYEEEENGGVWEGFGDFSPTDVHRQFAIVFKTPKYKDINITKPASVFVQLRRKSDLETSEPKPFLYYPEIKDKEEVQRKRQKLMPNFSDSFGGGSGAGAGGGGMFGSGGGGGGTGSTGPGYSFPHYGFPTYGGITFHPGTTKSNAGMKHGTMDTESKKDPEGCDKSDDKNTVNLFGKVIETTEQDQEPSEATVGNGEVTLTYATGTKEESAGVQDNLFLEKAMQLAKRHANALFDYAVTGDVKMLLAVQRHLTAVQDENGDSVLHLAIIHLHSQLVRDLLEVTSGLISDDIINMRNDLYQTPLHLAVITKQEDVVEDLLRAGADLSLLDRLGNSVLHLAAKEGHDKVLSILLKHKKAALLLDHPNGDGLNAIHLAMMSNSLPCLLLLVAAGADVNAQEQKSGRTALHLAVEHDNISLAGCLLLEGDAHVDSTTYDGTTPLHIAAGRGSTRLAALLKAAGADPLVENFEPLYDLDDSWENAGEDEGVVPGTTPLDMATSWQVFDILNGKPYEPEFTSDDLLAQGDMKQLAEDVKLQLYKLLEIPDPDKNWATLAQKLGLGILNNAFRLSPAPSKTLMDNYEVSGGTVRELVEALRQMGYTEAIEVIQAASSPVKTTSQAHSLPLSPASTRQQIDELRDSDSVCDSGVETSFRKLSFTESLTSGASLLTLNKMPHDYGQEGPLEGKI
Chain of Hypoxia-inducible factor 1-alpha (Homo sapiens) (Q16665 whole entry, looked up): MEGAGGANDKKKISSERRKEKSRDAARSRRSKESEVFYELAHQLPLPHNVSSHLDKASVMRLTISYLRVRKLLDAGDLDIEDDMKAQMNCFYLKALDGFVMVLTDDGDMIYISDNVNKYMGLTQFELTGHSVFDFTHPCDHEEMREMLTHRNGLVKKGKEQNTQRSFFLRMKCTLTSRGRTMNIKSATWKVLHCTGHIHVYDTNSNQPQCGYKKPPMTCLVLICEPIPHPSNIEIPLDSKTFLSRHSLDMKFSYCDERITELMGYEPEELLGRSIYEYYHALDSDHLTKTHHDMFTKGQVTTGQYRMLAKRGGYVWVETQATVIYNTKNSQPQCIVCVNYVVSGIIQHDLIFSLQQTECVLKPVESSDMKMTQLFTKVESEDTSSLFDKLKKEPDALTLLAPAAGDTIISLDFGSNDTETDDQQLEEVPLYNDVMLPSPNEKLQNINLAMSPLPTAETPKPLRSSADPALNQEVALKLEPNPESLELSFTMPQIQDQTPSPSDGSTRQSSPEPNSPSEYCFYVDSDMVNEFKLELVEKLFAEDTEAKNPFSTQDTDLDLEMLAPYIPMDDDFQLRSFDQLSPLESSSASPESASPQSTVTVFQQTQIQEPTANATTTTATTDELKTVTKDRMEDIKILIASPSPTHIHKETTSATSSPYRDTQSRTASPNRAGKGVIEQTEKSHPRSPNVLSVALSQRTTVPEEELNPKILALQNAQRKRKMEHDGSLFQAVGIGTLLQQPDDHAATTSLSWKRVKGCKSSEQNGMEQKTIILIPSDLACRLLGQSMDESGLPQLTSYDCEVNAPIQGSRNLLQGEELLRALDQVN

For Oc1cc(Cl)ccc1Oc1ccc(Cl)cc1Cl, the AC50 [1] was 79 µM (active), the outcome [1] was “inactive” and the AC50 [2] was 82.8 µM (active). The outcome [2] was “inactive”, the AC50 (HGF (gene 3082)) was 51 µM (active) and the outcome (HGF (gene 3082)) was “inactive”. For the same compound, the AC50 [3] was 69 µM (active), the outcome [3] was “inactive” and the outcome [4] was “inactive”. The AC50 [5] was 71.9 µM (active), the outcome [5] was “inactive” and the AC50 [6] was 81.3 µM (active). For the same compound, the outcome [6] was “inactive”, the AC50 [7] was 51 µM (active) and the outcome [7] was “inactive”. The outcome [8] was “inactive”, the AC50 [9] was 69 µM (active) and the outcome [9] was “inactive”. The outcome [10] was “inactive”, the AC50 [11] was 78.7 µM (active) and the outcome [11] was “inactive”. For the same compound, the AC50 [12] was 86.4 nM (active) and 51 µM (active), the outcome [12] was “inactive” and the AC50 [13] was 82.3 µM (active). For the same compound, the outcome [13] was “inactive”, the AC50 [14] was 89 µM (active) and the outcome [14] was “inactive”. For the same compound, the AC50 (MYC, MYC (gene 4609)) was 83.5 µM (active), the outcome (MYC, MYC (gene 4609)) was “inactive” and the AC50 [15] was 51 µM (active). The outcome [15] was “inactive”, the AC50 [16] was 51 µM (active) and the outcome [16] was “inactive”. The outcome [17] was “inactive” and the outcome [18] was “inactive”.

For Cc1[nH]c(=O)n(C(C)(C)C)c(=O)c1Cl, the outcome [1] was “inactive”, the outcome [2] was “inactive” and the outcome (HGF (gene 3082)) was “inactive”. For the same compound, the outcome [3] was “inactive”, the outcome [4] was “inactive” and the AC50 [5] was 50 µM (active). For the same compound, the outcome [6] was “inactive”, the outcome [7] was “inactive” and the outcome [8] was “inactive”. The AC50 [9] was 50 µM (active), the outcome [10] was “inactive” and the outcome [12] was “inactive”. The outcome [13] was “inactive”, the outcome [14] was “inactive” and the outcome (MYC, MYC (gene 4609)) was “inactive”. The outcome [15] was “inactive”, the outcome [16] was “inactive” and the outcome [17] was “inactive”. For the same compound, the outcome [18] was “inactive”.

With COc1nn(CSP(=S)(OC)OC)c(=O)s1 the outcome [1] was “inactive”, the outcome [2] was “inactive” and the outcome (HGF (gene 3082)) was “inactive”. The outcome [3] was “inactive”, the outcome [4] was “inactive” and the outcome [5] was “inactive”. The outcome [6] was “inactive”, the outcome [7] was “inactive” and the outcome [8] was “inactive”. The outcome [9] was “inactive”, the outcome [10] was “inactive” and the outcome [12] was “inactive”. For the same compound, the outcome [13] was “inactive”, the outcome [14] was “inactive” and the outcome (MYC, MYC (gene 4609)) was “inactive”. The outcome [15] was “inactive”, the outcome [16] was “inactive” and the outcome [17] was “inactive”. The outcome [18] was “inactive”.

From PubChem BioAssay (EPA / NIEHS)
